Several values for one entry are separate records, joined by “and”; a condition that tells them apart may be missing. Equal values may be shown once. Hit rate of the full screen: of about 1,300 compounds, about 1,000 (77%) were called active. Inconclusive results (about 7%) are left out. The call rests on the fitted dose curve; in most records, active means well fitted inhibition curve with a large enough effect; inconclusive means small, poorly fitted or top-dose-only effect; inactive means no such curve, though single readings can be large or run the other way. The set was probably picked from earlier hits. The list shows a part of the results.
Assay: qHTS of small molecules that selectively kill Giardia lamblia: Hit Validation.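 Further: viability measured as ATP content by luminescence so killing lowers signal; nearly all actives have a fitted effect of over 65% in size.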
Details: Giardia lamblia trophozoite viability, dose-response; series mostly up to 38.3 µM
Excerpt: Giardia lamblia is a human pathogen afflicting impoverished nations, and the most common cause of outbreaks of diarrhea in the United States. Giardia has been classified by the CDC as a category B bioterrorism organism. The favored anti giardiasis drugs in the US are metronidazole or tinidazole, compounds that have undesirable side effects. Moreover, increasing resistance to drug regimes and recurrence are a concern. It is thus clear that alternative drug treatments are needed.
In a collaboration between the University of Maryland, College Park and the NIH Chemical Genomics Center, a bioluminescence Giardia viability assay based on the trophozoites' ATP content was developed. This assay is suitable for high throughput screening, and miniaturized the assay for compound screening in 1536-well plates. The goal of the project is to screen the Molecular Libraries Small Molecule Repository (MLSMR) for compounds that selectively kill Giardia trophozoites.
NIH Chemical Genomics Center [NCGC]
NIH Molecular Libraries Probe Centers Network [MLPCN]
Assay Submitter (PI): Osnat Herzberg, University of Maryland, College Park, MD.
1. Dispense 2 ul/well media
2. Dispense 23 nl/well compounds
3. Dispense 4 ul/well Giardia trophozoites at a concentration of 100 cells/well
4. Incubate 48 hrs at 37 deg C anaerobically
5. Dispense 4 ul/well ATPLite 1-Step Luminescence assay kit
6. Incubate 15-30 min at room temperature
7. Read luminescence signal on ViewLux plate reader
Potency means the concentration at half of the fitted maximal effect.

Row | SMILES | Potency
1 | CCC(C)Nc1ccc(NC(C)CC)cc1 (stereo unspecified) | 0.183 µM (active)
2 | COc1ccc2c(c1)C1OCCC1C(c1ccco1)N2 (stereo unspecified) | 2.31 µM (active)
3 | CN(C)c1ccc(/C=C/c2ccc3ccccc3[n+]2[O-])cc1 | 1.03 µM (active)
4 | CCOC(=O)C1CCN(c2ccc([N+](=O)[O-])c(C(C)=O)c2)CC1 | 2.31 µM (active)
5 | O=[N+]([O-])c1ccc(/C=[N+](\[O-])[C@@H]2CCCC[C@@H]2/[N+]([O-])=C/c2ccc([N+](=O)[O-])o2)o1 | 0.65 µM (active)
6 | COc1cccc2c1C(CO)N1C(C#N)C3CC(C(=O)O)C(C1C2)N3C (stereo unspecified) | 1.16 µM (active)
7 | COC(=O)c1sc(NC(=O)COc2cccnc2[N+](=O)[O-])c(C(=O)OC)c1C | 4.1 µM (active)
8 | CN(C)C(=O)c1cc([N+](=O)[O-])cc([N+](=O)[O-])c1N(C)C | 0.818 µM (active)
9 | O=C(Nc1ncc([N+](=O)[O-])s1)C1CC(=O)N(c2ccc(F)cc2)C1 (stereo unspecified) | 1.03 µM (active)
10 | Cc1cccc(-c2nnc(SCc3cc(=O)[nH]c4ccccc34)n2C)c1 | inactive
11 | CCCCCCSc1ccc([C@H]2N[C@@](Cc3ccccc3)(C(=O)OC)[C@H]3C(=O)N(C)C(=O)[C@@H]23)cc1 | inactive
12 | CN1C(=O)/C(=C/c2ccc(O)c([N+](=O)[O-])c2)N(C)C1=S | 3.26 µM (active)
13 | CCOC(=O)Cn1c(=NC(=O)c2ccc([N+](=O)[O-])s2)sc2ccccc21 | 1.83 µM (active)
14 | COc1ccccc1NC(=O)COc1cccnc1[N+](=O)[O-] | 6.5 µM (active)
15 | CCC(=O)N1CCN(c2ccc(NC(=O)c3ccc([N+](=O)[O-])o3)cc2Cl)CC1 | 0.65 µM (active)
16 | CN(C(=O)c1cccc(NC(=O)Cc2ccc(NC(=O)C3CCN(C(=O)c4ccccc4)CC3)cc2)c1)C1CC1 | inactive
17 | N#C/C(=C(/O)c1ccc([N+](=O)[O-])o1)c1nc2ccccc2[nH]1 | 0.326 µM (active)
18 | O=C(N=Nc1c(O)[nH]c2ccccc12)c1cccs1 | 3.65 µM (active)
19 | CC1(C)Oc2cc3oc(-c4cc(O)cc(O)c4)cc3cc2CC1O (stereo unspecified) | 1.45 µM (active)
20 | O=C(Nc1ccc(N2CCOCC2)c(Cl)c1)c1ccc([N+](=O)[O-])o1 | 0.729 µM (active)
21 | Cc1ccc(S(=O)(=O)N2CCN(C(=O)COc3ccc(C)nc3[N+](=O)[O-])CC2)c(C)c1 | 4.1 µM (active)
22 | CCN(CC)CCOC(=O)c1ccc(N/C=C(/C#N)c2nc(-c3cc4ccccc4oc3=O)cs2)cc1 | 0.516 µM (active)
23 | O=C(Nc1ncc([N+](=O)[O-])s1)c1ccco1 | 0.818 µM (active)

Row | SMILES | Potency
24 | Cn1c(/C(C#N)=C(\O)c2ccc([N+](=O)[O-])s2)nc2ccccc21 | 1.16 µM (active)
25 | CCOC(=O)C1CCN(C(=O)c2c(C)oc3c2C(=O)c2ccccc2C3=O)CC1 | 2.05 µM (active)
26 | O=C1CC(c2ccc(F)cc2)CC2=C1C(c1ccc([N+](=O)[O-])o1)Nc1ccccc1N2 (stereo unspecified) | 0.163 µM (active)
27 | O=[N+]([O-])c1ccc(/C=N/NC(=S)Nc2ccc(Cl)cc2Cl)s1 | 3.65 µM (active)
28 | Cc1ncc([N+](=O)[O-])n1CCOC(=O)c1ccc(Br)cc1 | 1.16 µM (active)
29 | Cc1ccc(C(=O)c2c3ccc([N+](=O)[O-])cc3[n+]([O-])n2CCC(N)=O)cc1 | 6.5 µM (active)
30 | Cc1ccc(/C=C/C(=O)NCC2COc3ccccc3O2)o1 (stereo unspecified) | inactive
31 | O=C(Nc1ccc(OCC(=O)N2CCOCC2)cc1)c1ccccc1F | 7.29 µM (active)
32 | O=C(Nc1ccc2c(c1)OCCO2)c1cc(-c2ccccn2)nc2ccc(Br)cc12 | 4.1 µM (active)
33 | O=[N+]([O-])c1ccc(/C=N/Nc2ncccc2[N+](=O)[O-])s1 | 2.31 µM (active)
34 | C[C@@H]1CN([C@H](C)CO)C(=O)c2cc(NC(=O)Nc3ccc4c(c3)OCO4)ccc2O[C@H]1CN(C)Cc1ccncc1 | inactive
35 | O=C(Nc1ccccc1)Nc1ccc(C(=O)N2CCCC2)cc1 | 5.79 µM (active)
36 | CSc1cccc(NS(=O)(=O)c2cn(C)cn2)c1 | inactive
37 | Cc1ccnc(NC(=O)c2ccc3c(c2)OCO3)c1 | 2.59 µM (active)
38 | CC(C)(C)c1cc(C(=O)N/N=C/c2ccc([N+](=O)[O-])s2)n[nH]1 | 3.65 µM (active)
39 | NCCCn1c(C(=O)c2cc(Cl)c(N)c(Cl)c2)c2ccc([N+](=O)[O-])cc2[n+]1[O-] | 1.63 µM (active)
40 | Cc1cnc([N+](=O)[O-])n1CCOC(=O)NC(=O)c1ccccc1Cl | 1.16 µM (active)
41 | Cc1ncc([N+](=O)[O-])n1CCOC(=O)NC(NCc1cccnc1)C(Cl)(Cl)Cl (stereo unspecified) | 0.46 µM (active)
42 | O=[N+]([O-])c1ccccc1S(=O)(=O)Oc1ccc(/C=N/n2cnnc2)cc1 | 0.516 µM (active)
43 | Cc1ccccc1C(=O)N1CCN(c2ccc(NC(=O)c3ccc([N+](=O)[O-])o3)cc2)CC1 | 0.818 µM (active)
44 | NC(=S)N/N=C1\c2ccccc2-c2c(C(=O)O)cccc21 | inactive
45 | Cn1nc([N+](=O)[O-])nc1N1CCOCC1 | 0.326 µM (active)
46 | CCCC12CN3CC(C)(CN(C1)C3c1ccc([N+](=O)[O-])o1)C2=O (stereo unspecified) | 1.83 µM (active)

Row | SMILES | Potency
47 | O=c1cc(-c2ccccc2)[nH]c2cc(Cl)ccc12 | inactive
48 | Cc1ncc([N+](=O)[O-])n1CCOC(=O)C12CC3CC(CC(C3)C1)C2 | 1.3 µM (active)
49 | O=C(NCc1ccco1)NC(=O)c1csc([N+](=O)[O-])c1 | 1.63 µM (active)
50 | O=C(Nc1cccc2ccccc12)c1ccc([N+](=O)[O-])s1 | 2.05 µM (active)
51 | Cc1cnc([N+](=O)[O-])n1CCOC(=O)c1cccc(F)c1 | 1.16 µM (active)
52 | Nc1ccc[n+](CC(=O)c2ccc(F)cc2)c1 | 2.31 µM (active)
53 | CC(C)(C)c1ccc2c(c1)OC(C(=O)N/N=C/c1ccc([N+](=O)[O-])o1)CO2 (stereo unspecified) | 0.818 µM (active)
54 | O=C(/C=C/c1ccc2c(c1)OCO2)Nc1cccnc1 | 4.6 µM (active)
55 | CCCCCCCC(=O)N/N=C/c1ccc([N+](=O)[O-])o1 | 0.579 µM (active)
56 | CCn1c(=NC(=O)c2cccc(N3C(=O)CCC3=O)c2)sc2c(OC)ccc(OC)c21 | 2.31 µM (active)
57 | COc1ccc(C(=O)c2c(C)oc3cc([N+](=O)[O-])c(O)c([N+](=O)[O-])c23)cc1 | 1.83 µM (active)
58 | O=[N+]([O-])c1ccc(/C=N/Nc2nc(-c3ccccc3)c3cc(Br)ccc3n2)o1 | 0.918 µM (active)
59 | O=C(CCS(=O)(=O)Cc1ccccc1)Nc1ncc([N+](=O)[O-])s1 | 0.65 µM (active)
60 | CCN(CC(=O)NCc1cccs1)C(=O)c1ccc([N+](=O)[O-])o1 | 0.41 µM (active)
61 | Cc1ncc([N+](=O)[O-])n1CCOC(=O)NC(Nc1ccc(F)cc1)C(Cl)(Cl)Cl (stereo unspecified) | 0.46 µM (active)
62 | Cc1cccc(N=Nc2c(C)c(C#N)c(O)[nH]c2=O)c1 | 3.65 µM (active)
63 | Cc1ccc(S(=O)(=O)N2[C@@H](c3ccc(F)cc3)C(C(=O)O)=CC[C@H]2c2ccc(Cl)cc2)cc1 | inactive
64 | Cc1cc(C(=O)N/N=C/c2ccc([N+](=O)[O-])s2)n[nH]1 | 2.31 µM (active)
65 | c1csc(-c2ccc(N3CCOCC3)nn2)c1 | 3.65 µM (active)
66 | Cc1ccc(S(=O)(=O)CC(=O)Nc2ccc(F)c(F)c2F)cc1 | inactive
67 | O=C(Nc1nc2c(F)cccc2s1)c1ccc([N+](=O)[O-])o1 | 1.03 µM (active)
68 | O=C(Nc1c(Cl)ccc2nsnc12)c1ccc([N+](=O)[O-])o1 | 1.3 µM (active)
69 | Cn1c(-c2ccc(C(=O)c3ccccc3)s2)nc2ccccc21 | 3.26 µM (active)

Row | SMILES | Potency
70 | Cc1ccc(C(=O)c2c3ccc([N+](=O)[O-])cc3[n+]([O-])n2CCCC(N)=O)cc1 | 3.65 µM (active)
71 | O=C(N/N=C/c1ccc([N+](=O)[O-])o1)c1ccccc1-n1cccc1 | 1.16 µM (active)
72 | O=C(C1=C(c2ccccc2)C(=O)c2ccccc2C1=O)c1ccccc1 | 11.6 µM (active)
73 | CC(=O)NC(Cc1ccccc1)C(=O)NC1CCN(c2ncccc2[N+](=O)[O-])CC1 (stereo unspecified) | 1.63 µM (active)
74 | Cc1ccc2nc(N/N=C\c3ccc([N+](=O)[O-])o3)nc(-c3ccccc3)c2c1 | 0.46 µM (active)
75 | O=C1c2ccccc2C(=O)C1c1ccc2ccccc2n1 | 1.16 µM (active) and 1.63 µM (active)
76 | COc1cc(C(=O)NC(=S)Nc2ccc(Cl)cn2)cc(OC)c1OC | inactive
77 | O=C(COc1cccnc1[N+](=O)[O-])Nc1cccc(S(=O)(=O)N2CCCCC2)c1 | 3.65 µM (active)
78 | CC1CCc2c(sc(NC(=O)CCCn3cnc([N+](=O)[O-])n3)c2C(N)=O)C1 (stereo unspecified) | 4.6 µM (active)
79 | O=[N+]([O-])c1nn(-c2ccc3c(c2)OCCO3)n(O)c1=NCCCO | 2.05 µM (active)
80 | O=C(COc1cccnc1[N+](=O)[O-])NCc1ccc(F)cc1 | 5.16 µM (active)
81 | O=[N+]([O-])c1cc(S(=O)(=O)N2CCOCC2)ccc1NS(=O)(=O)c1ccccc1 | 1.83 µM (active)
82 | c1ccc(CNc2ncnc3ccccc23)cc1 | inactive
83 | NC(=O)c1c(NC(=O)c2ccc([N+](=O)[O-])o2)sc2c1CCCC2 | 0.65 µM (active)
84 | Cc1nc2cc(-c3ccc(Cl)cc3)nn2c(NCCN(C)C)c1C | 0.918 µM (active)
85 | CCC1CCCCN1C(=O)c1ccc([N+](=O)[O-])o1 (stereo unspecified) | 1.83 µM (active)
86 | Cc1oc2c(c1C(=O)N1CCC(C)CC1)C(=O)c1ccccc1C2=O | 3.65 µM (active)
87 | CC1CC(C)CN(C(=O)/C=C/c2ccc([N+](=O)[O-])s2)C1 (stereo unspecified) | 4.6 µM (active)
88 | O=C1S/C(=C\c2ccc(O)c([N+](=O)[O-])c2)C(=O)N1c1ccccc1Cl | 1.63 µM (active)
89 | COCCCn1[nH]c2c3c(ccc2c1=O)C(=O)c1ccccc1C3=O | 1.03 µM (active)
90 | NCCCn1c(C(=O)c2ccc(Cl)cc2)c2ccc([N+](=O)[O-])cc2[n+]1[O-] | 3.26 µM (active)
91 | O=C(N/N=C/c1cc2c(cc1[N+](=O)[O-])OCO2)c1ccccn1 | 7.29 µM (active)
